# High-throughput results deposited in PubChem by Buhrlage Lab, Dana-Farber Cancer Institute and Novartis Institutes for BioMedical Research (Cambridge, Mass).
# USP10 inh: inhibitors of human USP10 deubiquitinase; inhibition, % at 20 µM; purified USP10, Ub-rhodamine fluorescence, 60 min; AID 1645856, 2021; actives 1.1% (n = 47,000); Ubiquitin carboxyl-terminal hydrolase 10 (Homo sapiens), Q14694
# USP8 inh: inhibitors of human USP8 deubiquitinase. purified USP8, Ub-rhodamine cleavage fluorescence, 30 min. inhibition, % at 20 µM. AID 1645853, 2021. actives 4.2% (n = 47,000). Ubiquitin carboxyl-terminal hydrolase 8 (Homo sapiens), P40818
# USP28 inh: inhibitors of human USP28 deubiquitinase; inhibition, % at 25 µM; purified USP28, Ub-rhodamine cleavage fluorescence, 30 min; AID 1645857, 2021; actives 3% (n = 47,000); Ubiquitin carboxyl-terminal hydrolase 28 (Homo sapiens), Q96RU2
# USP17 inh: inhibitors of human USP17 deubiquitinase; inhibition, % at 50 µM; Ubiquitin carboxyl-terminal hydrolase 17-like protein 5 (Homo sapiens), A8MUK1; purified USP17, Ub-rhodamine cleavage fluorescence, 3 h; actives 6.5% (n = 47,000)
# USP30 inh: inhibitors of human USP30 deubiquitinase; purified USP30, Ub-rhodamine cleavage fluorescence; inhibition, % at 25 µM; actives 5.3% (n = 47,000); AID 1645860, 2021
# * = called active by the depositor; i = inactive; . = no result shown. This is a sample that favours compounds with a hit; in the whole collection about 14% have one here. No stated cut-off is given here; in the data, active means inhibition above about 30%; inactive means the rest.
SMILES,USP10 inh,USP8 inh,USP28 inh,USP17 inh,USP30 inh
O=C(CCn1c(=O)c2ccccc2n(Cc2ccc(F)cc2Cl)c1=O)NCc1ccco1,40*,48*,6,38*,15
CNc1cc(C)nc(C2CN(C(=O)c3ccc4n[nH]nc4c3)CCO2)c1 (centres undefined),5,1,2,9,5
O=C(CCc1cccnc1)N1CCCC2(CCCN2Cc2ccccc2F)C1 (centres undefined),-6,-65,-4,-20,-3
Cc1ccc(CNc2nc(Nc3ccc(C)cc3)c3cnn(C)c3n2)cc1,14,1,0,8,4
OCCSc1nnc(N2CCCC2)n1-c1cccc(Cl)c1,0,3,11,4,18
CN1[C@@H](CCC(=O)NCc2ccc(F)cc2)CNC(=O)[C@H]2NCC[C@H]21,1,0,-8,-3,-2
O=C(NCc1ccncc1)C1CCN(c2cncnc2N2CCCCC2)CC1,-1,-15,52*,-12,-42
CCc1nc(CN2CCOC(C)(C(=O)N3CCOCC3)C2)c(C)[nH]1 (centres undefined),-2,10,6,7,30*
CCOC(=O)c1cc2c(ccn2-c2ccc(F)cc2)n1Cc1ccccn1,-7,8,-26,-16,-87
Fc1ccc(-c2cn3c4ccccc4n(Cc4ccc(Cl)cc4)c3n2)cc1,-4,62*,29,46*,-12
CCOc1ccc(CCNC(=O)c2cccc3c2C(=O)N(c2ccc(OC)cc2)C3)cc1OCC,22,28,3,20,15
COC(=O)c1ccc(NC(=O)CSc2nnc(-c3ccncc3)n2CC2CCCO2)cc1 (centres undefined),-2,0,0,-4,8
Cn1c(-c2c(N)n(Cc3ccc(Cl)cc3)c3nc4ccccc4nc23)nc2ccccc21,-6,57*,-17,-13,-52
COc1cccc(NC(=O)c2cnc3c(c2)c(=O)n(C)c(=O)n3C)c1,8,18,41*,22,71*
Cc1cccc(CNC(=O)CN2C(=O)C3CCCN3C(=O)c3ccc(F)cc32)c1 (centres undefined),-1,4,-13,1,-2
Cc1ccc(C(=O)N2CCc3cc(-c4nc(NC(=O)CN5CCCC5)sc4C)ccc32)cc1,2,-1,3,-1,-5
COc1ccccc1NC(=O)CSc1nc(C)nc2c1oc1ccccc12,1,20,18,26,35*
O=C(COc1ccccc1F)N1CCC(Cc2ccccc2)CC1,0,1,11,13,17
O=c1oc2ccccc2c(NCc2ccc3c(c2)OCO3)c1CN1CCCC1,-2,0,17,31*,12
O=C(Nc1ccccc1Oc1ccccc1)C(c1ccccc1)c1ccccc1,14,23,22,23,37*
CCOc1ccccc1CNC(=O)c1cc2c(=O)n(C)ccc2n1C,1,5,14,9,12
COc1ccccc1-c1nc(-c2cn(-c3cccc(Cl)c3)nn2)no1,71*,96*,20,-18,46*
O=C(Cn1c(=O)n(Cc2ccc3c(c2)OCO3)c(=O)c2ncccc21)c1ccc(Cl)cc1,8,73*,-8,5,62*
O=C(c1cccc(F)c1)N1CCC(Nc2cccnc2)C1 (centres undefined),-4,25,-148,-90,i
CC(C)C(NS(=O)(=O)c1ccc2c(c1)OCCO2)C(=O)Nc1cccc(F)c1 (centres undefined),6,21,27,44*,39*
SMILES,USP10 inh,USP8 inh,USP28 inh,USP17 inh,USP30 inh
CC(CCc1ccccc1)NC(=O)c1cc2c(=O)[nH]c3ccccc3c2s1 (centres undefined),2,-1,-8,20,-5
O=C(Cn1c(NCc2ccccc2)nc2ccccc21)NCC(F)(F)F,14,18,27,45*,52*
O=C1Nc2ccccc2S/C1=C/c1ccccc1,-2,-10,-43,-15,-29
Cn1cccc1C(=O)N1CCOC2(CCCN(c3ccccn3)C2)C1 (centres undefined),-1,-47,-15,-8,-13
Cc1cc(C(=O)N2CCOCC2)c(C)n1-c1ccc(O)cc1,10,94*,9,86*,17
COc1ccccc1C(=O)Nc1cnc(N2CCCCCC2)nc1,-11,-12,-13,-20,-37
O=C(Nc1cccc(C(F)(F)F)c1)c1ccccc1Cc1ccccc1,16,18,26,35*,18
COc1ccc(CNC(=O)CSc2nc3nc(C)ccc3o2)cc1,8,-33,13,52*,11
COc1ccc(-n2c(N(C)C)nc3cc(C(=O)NC4CC4)sc32)cc1,2,0,42*,4,-5
O=C(NCc1ccc(F)cc1)N1CCC(Nc2cccnc2)C1 (centres undefined),-6,35*,-105,-30,-344
O=C(Nc1cccc(C(F)(F)F)c1)c1cc2c(s1)-c1ccccc1OC2,30,72*,26,.,70*
Cc1ccc(S(=O)(=O)NCc2c(C)nc3sc(C)nn23)cc1,0,-7,-8,-11,-11
COc1ccc(NC(=O)Cn2c(=O)n(C3CCCCC3)c(=O)c3ccccc32)cc1,6,12,12,9,22
COCCn1ccc2ccn(Cc3nc(-c4cccnc4)no3)c(=O)c21,-4,56*,-20,26,-170
COc1ccc(NC(=O)Cn2c(C)cc(=O)n3nc(-c4cccc(C)c4)nc23)cc1,47*,64*,3,16,31*
COc1ccc(NC(=O)c2nnn(-c3ccccc3F)c2C)cc1OC,1,0,74*,-7,-2
Cc1ccccc1C(=O)N1CCCn2nnc(Cn3ccnc3)c2C1,1,-16,4,-7,-2
O=C(CCc1cccnc1)N1CCCC2(CCCN2Cc2cccc(F)c2)C1 (centres undefined),-3,-81,9,11,44*
O=C(c1ccn[nH]1)N1CCCC(c2nccnc2Oc2ccccc2)C1 (centres undefined),-1,11,10,7,19
Cn1c(=O)c(-c2ccc(C(=O)NCc3ccc4c(c3)OCO4)cc2)nc2cccnc21,19,40*,24,28,2
O=C(O)c1cccc(S(=O)(=O)NCc2ccc3c(c2)OCO3)c1,1,3,9,9,35*
Cc1ccc(NC(=O)Cn2cccc2-c2nnc(C3CC3)o2)c(C)c1,0,0,-13,1,34*
COCCNC(=O)c1ccc2c(c1)nc1n2CCN(C2CCCCC2)C1=O,0,4,4,7,7
